In ChEMBL document CHEMBL3988442, “University of Dundee, Small-Polar-MMV Screening Library” (2021):
For some assays here: Entries with a potency or affinity are not part of this list.

Legend:
Design in all cases: scale not given: direction of the effect not stated beside the values
[1] = molecular target: Protein translocase subunit SecA (Escherichia coli (strain K12)) (UniProt P10408); assay: Assay to Identify E. coli SecA ATPase Inhibitors; type: functional; conditions: 30 µM
[2] = molecular target: T1, Ubiquitin-activating enzyme e1, putative (Leishmania donovani (strain BPK282A1)) (UniProt E9BSI1); assay: Leishmania donovani Ubiquitin Activating Enzyme (LdE1); type: functional; conditions: 30 µM
T1 sequence (whole entry): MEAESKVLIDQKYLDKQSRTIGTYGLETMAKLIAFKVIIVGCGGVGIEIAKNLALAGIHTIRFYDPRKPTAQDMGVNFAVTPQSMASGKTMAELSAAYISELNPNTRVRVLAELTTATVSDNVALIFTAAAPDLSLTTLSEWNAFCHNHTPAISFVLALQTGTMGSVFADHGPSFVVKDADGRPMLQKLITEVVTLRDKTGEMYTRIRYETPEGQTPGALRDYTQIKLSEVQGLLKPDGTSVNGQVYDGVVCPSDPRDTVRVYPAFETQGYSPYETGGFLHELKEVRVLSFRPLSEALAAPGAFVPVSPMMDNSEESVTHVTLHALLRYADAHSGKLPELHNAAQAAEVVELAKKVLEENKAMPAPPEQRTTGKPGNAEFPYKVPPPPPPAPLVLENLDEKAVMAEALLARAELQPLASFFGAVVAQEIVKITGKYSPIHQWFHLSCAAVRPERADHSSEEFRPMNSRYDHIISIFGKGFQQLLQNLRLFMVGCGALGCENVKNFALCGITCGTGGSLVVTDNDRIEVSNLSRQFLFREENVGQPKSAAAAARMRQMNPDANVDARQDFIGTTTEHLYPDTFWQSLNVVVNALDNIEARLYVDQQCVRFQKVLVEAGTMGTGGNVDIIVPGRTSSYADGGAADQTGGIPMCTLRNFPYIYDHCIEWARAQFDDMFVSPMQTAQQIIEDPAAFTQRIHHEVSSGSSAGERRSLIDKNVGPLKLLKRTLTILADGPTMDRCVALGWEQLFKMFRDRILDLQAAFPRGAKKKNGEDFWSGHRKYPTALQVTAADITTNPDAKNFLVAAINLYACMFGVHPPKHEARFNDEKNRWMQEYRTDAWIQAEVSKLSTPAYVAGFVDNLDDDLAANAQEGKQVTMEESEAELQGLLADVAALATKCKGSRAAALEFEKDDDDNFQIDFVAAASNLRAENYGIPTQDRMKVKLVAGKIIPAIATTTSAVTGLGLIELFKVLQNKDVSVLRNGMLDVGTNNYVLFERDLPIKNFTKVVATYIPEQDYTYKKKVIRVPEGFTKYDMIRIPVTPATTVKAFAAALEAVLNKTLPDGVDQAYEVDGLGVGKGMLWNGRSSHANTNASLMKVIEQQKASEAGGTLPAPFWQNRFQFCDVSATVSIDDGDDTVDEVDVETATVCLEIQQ

[3] = molecular target: AMP-activated protein kinase, AMPK (Homo sapiens) (UniProt P54646+O43741+P54619+Q9UGJ0+Q9Y478+Q13131+Q9UGI9); assay: AMP-dependent Kinase enzyme assay. An in vitro enzyme assay that detects ADP turnover that is directly proportional to AMPK activity. This uses naive AMPK that is activated during the assay with MK-8722; type: functional; conditions: 30 µM
[4] = molecular target: Sialic acid-binding Ig-like lectin 9 (Homo sapiens) (UniProt Q9Y336); assay: Hs-Siglec9 ALPHAscreen SOP 20170721; conditions: 10 µM
Chain of Sialic acid-binding Ig-like lectin 9 (Homo sapiens) (Q9Y336 whole entry): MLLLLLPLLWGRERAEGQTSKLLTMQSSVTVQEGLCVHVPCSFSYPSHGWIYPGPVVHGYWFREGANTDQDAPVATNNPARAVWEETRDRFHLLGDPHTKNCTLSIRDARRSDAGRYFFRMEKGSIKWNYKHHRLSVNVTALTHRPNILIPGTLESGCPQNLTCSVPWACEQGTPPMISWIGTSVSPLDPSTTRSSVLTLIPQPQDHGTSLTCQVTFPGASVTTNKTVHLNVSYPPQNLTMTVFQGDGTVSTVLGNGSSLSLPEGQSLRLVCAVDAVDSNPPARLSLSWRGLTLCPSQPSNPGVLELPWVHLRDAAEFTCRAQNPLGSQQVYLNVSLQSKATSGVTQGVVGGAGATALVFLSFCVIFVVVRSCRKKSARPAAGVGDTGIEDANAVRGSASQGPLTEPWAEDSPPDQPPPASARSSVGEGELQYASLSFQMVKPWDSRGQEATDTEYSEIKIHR

Trypanosoma cruzi = assay: Trypanosoma cruzi phosphomannomutase and mannose-1-phosphate guanylyltransferase assay; type: functional; conditions: 10 µM
[5] = molecular target: T2, Arginase-2, mitochondrial (Homo sapiens) (UniProt P78540); assay: in vitro enzyme assay to detect the production of urea directly proportional to the activity of Arginase II; type: functional; conditions: 33.3 µM; further: in the data most compounds retested in dose-response had high values
T2 sequence (whole entry): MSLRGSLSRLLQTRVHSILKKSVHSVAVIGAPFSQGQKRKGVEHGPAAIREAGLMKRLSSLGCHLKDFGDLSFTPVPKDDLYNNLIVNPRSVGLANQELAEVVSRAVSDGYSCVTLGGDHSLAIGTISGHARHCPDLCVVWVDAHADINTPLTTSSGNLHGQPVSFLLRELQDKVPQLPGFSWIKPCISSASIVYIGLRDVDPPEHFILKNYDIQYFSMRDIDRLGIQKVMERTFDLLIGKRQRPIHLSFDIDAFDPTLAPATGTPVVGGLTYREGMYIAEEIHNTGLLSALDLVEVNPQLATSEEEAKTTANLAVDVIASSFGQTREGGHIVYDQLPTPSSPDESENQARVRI

[6] = molecular target: T3, Proteasome subunit beta (Trypanosoma cruzi) (UniProt O96673); assay: Trypanosoma cruzi proteasome chymotrypsin-like activity (TcProtChymo) assay.; further: in the data most compounds retested in dose-response had high values; type: functional; conditions: 9.37 µM
T3 sequence (whole entry): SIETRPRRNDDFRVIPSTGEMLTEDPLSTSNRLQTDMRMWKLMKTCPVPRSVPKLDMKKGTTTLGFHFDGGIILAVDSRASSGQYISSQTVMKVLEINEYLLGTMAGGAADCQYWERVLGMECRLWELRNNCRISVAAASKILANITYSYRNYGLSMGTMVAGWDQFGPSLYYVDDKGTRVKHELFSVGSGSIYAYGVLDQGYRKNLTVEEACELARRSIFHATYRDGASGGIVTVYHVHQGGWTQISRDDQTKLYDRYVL

Homo sapiens = organism: Homo sapiens; assay: To identify inhibition of the IFN signalling (Jak-Stat) pathway via expression of an eGFP reporter gene under the control of an IFN-stimulated response element (ISRE) containing MxA promoter.; type: functional; conditions: 30 µM
[7] = molecular target: T4, Tyrosyl-tRNA synthetase, putative (Trypanosoma cruzi (strain CL Brener)) (UniProt Q4DSP6); assay: Trypanosoma cruzi tyrosyl tRNA synthetase (TcYRS) _High Tyrosine SOP; type: functional; conditions: 30 µM; further: in the data most compounds retested in dose-response had high values
T4 sequence (whole entry): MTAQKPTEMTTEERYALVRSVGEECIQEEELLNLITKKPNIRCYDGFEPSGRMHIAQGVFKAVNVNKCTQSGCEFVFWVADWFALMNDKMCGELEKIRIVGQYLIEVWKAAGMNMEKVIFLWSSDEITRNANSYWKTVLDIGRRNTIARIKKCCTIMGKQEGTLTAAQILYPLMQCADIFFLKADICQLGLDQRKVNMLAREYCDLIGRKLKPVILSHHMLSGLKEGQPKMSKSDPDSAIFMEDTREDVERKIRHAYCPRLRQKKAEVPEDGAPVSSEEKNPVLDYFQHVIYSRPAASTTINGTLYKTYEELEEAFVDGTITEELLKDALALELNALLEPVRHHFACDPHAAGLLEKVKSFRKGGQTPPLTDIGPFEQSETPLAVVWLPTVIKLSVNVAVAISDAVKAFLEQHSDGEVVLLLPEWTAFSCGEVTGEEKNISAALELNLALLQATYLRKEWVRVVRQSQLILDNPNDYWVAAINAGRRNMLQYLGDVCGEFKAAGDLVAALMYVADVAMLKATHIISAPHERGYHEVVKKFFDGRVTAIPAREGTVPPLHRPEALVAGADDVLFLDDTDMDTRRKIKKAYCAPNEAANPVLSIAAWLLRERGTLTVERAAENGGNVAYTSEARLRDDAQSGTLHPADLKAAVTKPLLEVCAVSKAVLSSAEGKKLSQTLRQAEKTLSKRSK

[8] = molecular target: T4, Tyrosyl-tRNA synthetase, putative (Trypanosoma cruzi (strain CL Brener)); assay: Trypanosoma cruzi tyrosyl tRNA synthetase (TcYRS) SOP; type: functional; conditions: 30 µM
[9] = molecular target: Chromo domain-containing protein 1 (Saccharomyces cerevisiae (strain ATCC 204508 / S288c) (Baker's yeast)) (UniProt P32657); assay: ScCHD-1 Enzyme Inhibition Assay; type: functional; conditions: 30 µM; further: in the data most compounds retested in dose-response had high values
Chain of Chromo domain-containing protein 1 (Saccharomyces cerevisiae (strain ATCC 204508 / S288c) (Baker's yeast)) (P32657 whole entry, the tested form may be a part): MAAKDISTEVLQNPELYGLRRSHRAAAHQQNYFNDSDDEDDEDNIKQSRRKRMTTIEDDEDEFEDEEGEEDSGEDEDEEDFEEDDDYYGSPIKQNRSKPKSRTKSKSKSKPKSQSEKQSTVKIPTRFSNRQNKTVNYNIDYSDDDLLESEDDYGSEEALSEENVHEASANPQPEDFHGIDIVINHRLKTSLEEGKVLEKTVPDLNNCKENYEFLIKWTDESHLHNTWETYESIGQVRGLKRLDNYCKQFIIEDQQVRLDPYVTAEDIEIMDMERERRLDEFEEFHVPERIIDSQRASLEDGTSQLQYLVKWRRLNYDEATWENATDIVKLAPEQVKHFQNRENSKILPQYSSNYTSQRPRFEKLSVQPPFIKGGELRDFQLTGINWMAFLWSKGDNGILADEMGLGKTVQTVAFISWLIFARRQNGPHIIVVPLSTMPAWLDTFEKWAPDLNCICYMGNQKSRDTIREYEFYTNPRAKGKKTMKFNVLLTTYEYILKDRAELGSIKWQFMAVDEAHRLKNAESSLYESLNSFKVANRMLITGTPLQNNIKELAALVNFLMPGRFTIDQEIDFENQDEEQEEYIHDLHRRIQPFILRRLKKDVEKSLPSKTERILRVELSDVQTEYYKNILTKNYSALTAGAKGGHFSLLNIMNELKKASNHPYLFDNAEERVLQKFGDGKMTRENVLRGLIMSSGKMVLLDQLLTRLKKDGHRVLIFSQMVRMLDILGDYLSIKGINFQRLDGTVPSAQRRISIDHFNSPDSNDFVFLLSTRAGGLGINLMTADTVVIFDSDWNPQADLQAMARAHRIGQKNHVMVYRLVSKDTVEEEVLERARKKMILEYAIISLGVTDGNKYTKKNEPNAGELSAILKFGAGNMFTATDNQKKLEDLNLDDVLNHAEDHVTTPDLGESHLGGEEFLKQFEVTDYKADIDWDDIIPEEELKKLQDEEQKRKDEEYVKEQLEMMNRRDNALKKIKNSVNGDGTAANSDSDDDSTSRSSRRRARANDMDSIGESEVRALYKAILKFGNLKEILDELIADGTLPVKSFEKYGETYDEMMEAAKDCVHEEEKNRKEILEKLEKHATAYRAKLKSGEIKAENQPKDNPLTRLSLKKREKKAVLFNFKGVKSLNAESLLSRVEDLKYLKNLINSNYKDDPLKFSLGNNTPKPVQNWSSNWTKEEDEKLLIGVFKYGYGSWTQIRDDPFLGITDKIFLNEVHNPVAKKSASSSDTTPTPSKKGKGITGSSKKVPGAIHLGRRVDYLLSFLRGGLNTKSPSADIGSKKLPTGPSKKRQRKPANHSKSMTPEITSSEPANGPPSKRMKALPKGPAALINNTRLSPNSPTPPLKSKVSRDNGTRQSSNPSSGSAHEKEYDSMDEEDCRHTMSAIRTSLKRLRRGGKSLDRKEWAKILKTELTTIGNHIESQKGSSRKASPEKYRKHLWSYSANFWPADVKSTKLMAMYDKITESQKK

Chain of Protein translocase subunit SecA (Escherichia coli (strain K12)) (P10408 whole entry): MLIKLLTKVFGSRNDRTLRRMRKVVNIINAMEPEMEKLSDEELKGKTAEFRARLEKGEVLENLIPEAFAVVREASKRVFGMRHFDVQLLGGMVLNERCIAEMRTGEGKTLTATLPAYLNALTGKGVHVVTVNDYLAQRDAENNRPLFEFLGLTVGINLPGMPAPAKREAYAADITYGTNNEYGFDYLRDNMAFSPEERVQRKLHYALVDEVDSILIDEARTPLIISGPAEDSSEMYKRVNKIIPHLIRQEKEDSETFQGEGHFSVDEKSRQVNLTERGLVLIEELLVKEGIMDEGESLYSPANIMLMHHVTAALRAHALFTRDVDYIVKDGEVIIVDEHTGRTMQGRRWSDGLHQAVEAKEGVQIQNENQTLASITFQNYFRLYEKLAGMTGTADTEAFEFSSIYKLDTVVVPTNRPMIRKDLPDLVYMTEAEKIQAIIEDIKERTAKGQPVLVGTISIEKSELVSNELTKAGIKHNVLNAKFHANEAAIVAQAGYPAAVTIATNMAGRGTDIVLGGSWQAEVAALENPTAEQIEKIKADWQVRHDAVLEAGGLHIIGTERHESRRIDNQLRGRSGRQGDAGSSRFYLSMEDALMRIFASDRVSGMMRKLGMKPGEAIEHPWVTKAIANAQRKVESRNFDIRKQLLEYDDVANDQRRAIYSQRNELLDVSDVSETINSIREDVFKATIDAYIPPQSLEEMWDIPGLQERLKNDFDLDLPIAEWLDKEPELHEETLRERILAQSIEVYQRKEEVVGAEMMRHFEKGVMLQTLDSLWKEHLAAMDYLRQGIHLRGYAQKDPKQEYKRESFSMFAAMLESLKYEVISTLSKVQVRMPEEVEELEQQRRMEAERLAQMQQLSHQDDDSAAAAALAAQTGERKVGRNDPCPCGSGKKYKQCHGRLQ

Structure (SMILES)	Percent Effect [1] [%]	Percent Effect [2] [%]	Percent Effect [3] [%]	Percent Effect [4] [%]	Percent Effect (Trypanosoma cruzi) [%]	Percent Effect [5] [%]	Percent Effect [6] [%]	Percent Effect (Homo sapiens) [%]	Percent Effect [7] [%]	Percent Effect [8] [%]	Percent Effect [9] [%]
COc1ccc(NC(=O)NC(C)(C)c2noc(C)n2)cc1	-5.98	2.74	9.96	-2.01	0.979	5	13.5	7.14	4.3	12.5	-1.95
COc1ccc(CN2CCCCC2CNC(=O)OC(C)(C)C)cc1F (stereo not given)	-3.55	0	-2.98	21.3	-1.86	-1.74	0.0858	-23.7	-2.15	1.24	-2.09
CC(NC(=O)NCCCN(C)S(C)(=O)=O)c1ccncc1 (stereo not given)	-0.684	8.86	5.26	-2.69	-2.77	5.38	10.8	1.71	12.5	20.2	-14.2
CCn1cnnc1CNC(=O)c1ccc(Cl)cc1F	-2.15	16.5	-1.73	3.58	0.103	-6.24	16.6	5.91	9.38	17.7	-13.8
COCCN1C(=O)C[C@H]2[C@H]1CCN2Cc1ccc(OC)cc1	-2.83	5.33	11	-2.04	-9.45	7.69	13.5	17.5	3.19	6.41	-5.69
COc1ccc(Br)c(C(=O)N2CCC(c3n[nH]c(C4CC4)n3)CC2)c1	-4.1	16.5	1.39	2.29	0.513	-3.23	11.8	4.22	4.17	25.3	-27.6
CNC(=O)NC(=O)Cn1cc(-c2ccccc2)cn1	-4.72	6.33	12.6	5.24	-5.03	-1.07	8.23	17.1	2.08	10.1	-4.57
Cc1nnc2n1CCN(CCC(=O)Nc1sccc1C#N)C2	-2.38	13.2	-4.92	7.34	0.84	-0.719	10.4	9.54	6.4	18.5	-2.88
O=C(c1cccc(Cn2ccnc2)c1)N1CCCC(n2ccnc2)C1 (stereo not given)	-0.331	16.2	-8.78	1.96	5.11	-2.4	7	29	5.94	25.6	-6.66
COc1cccc(OCCNCc2c(C)nn(C)c2N(C)C)c1	-5.35	5.26	-9.94	10.1	1.5	1.92	7.69	-12	4.41	19.5	-8.18
